Experimental findings from PubChem BioAssay (NCI) are described below.

Holding throughout (assay): NCI-60 one-dose screen, 48 h (100 = growth as untreated, 0 = no growth, -100 = all killed)
Common to all, as to details: 10 µM unless noted

Assay [1] concerns NCI-H23 lung.
The subject of assay [2] is NCI-H226 lung.
Assay [3] has as its system NCI-H322M lung.
The subject of assay [4] is HOP-62 NSCLC.
Assay [5] deals with NCI-H460 lung.
In assay [6] the test system is HOP-92 NSCLC.
For assay [7], the system named is NCI-H522 lung.
The test system of assay [8] is A549/ATCC NSCLC.
In assay [9] the test system is 786-0 renal.
In assay [10] the test system is COLO 205 colon.

Values joined by “and” are separate entries in the source; they are usually repeats but may differ in a detail not shown here. Equal entries are not always repeated. This is part of a sample that, as a whole, favours compounds with a hit. Of some 83,000 tested, about 20% had one in any assay.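 Negative percent growth values reflect cell death: -40 means 40% of the cells present at the start died, and -100 means all died.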 A number with no mark means an inactive call. Active and inactive are the calls of the source. Rule for the calls: active = growth percent below 10; inactive = the rest.

Take `O=C(NNc1ccccc1)c1ncc[nH]1`: the growth was 96.2% in assay [1]; 62.6% in assay [2]; 82.8% in assay [3]; 73% in [4]; 100% in assay [5]; 95.1% in assay [6]. Further, the growth is 50.8% in [7], 64.4% in [8], 75.2% in assay [9] and 79.7% in assay [10].

In the case of `Cc1cccc(-c2nnc(SCC(=O)Nc3ncc(Cc4ccccc4)s3)n2N2C(=O)CSC2=S)c1`, the growth is 36.7% in assay [1]; 31.5% in [2]; 40.1% in [3]; 30.3% in assay [4]; 20% in assay [5]; 8.49% (active) in [6]. Moreover, the growth in assay [7] is 34.5%; in assay [8], 7.99% (active); in [9] it was 29.8%; in [10] it was 66.6%.

`CCOc1ccc(C(=O)Cc2ccccc2)cc1`: the growth is 115% and 105% in assay [1]; 99.1% in [2]; 114% in assay [3]; 97.3% and 121% in assay [4]; 110% and 112% in assay [5]; 108% and 102% in assay [6]. For the same compound, the growth was 93.8% and 102% in [7]; 98.9% and 99.4% in assay [8]; 93.2% and 103% in [9]; 120% and 125% in assay [10].

Regarding `CCC(=C(c1ccc(OCCCN(C)C)cc1)c1ccc(OCCCN(C)C)cc1)c1ccc(Cl)cc1`, the growth is -80% (active) in [1]; -66.8% (active) in assay [2]; -96.8% (active) in assay [3]; -78% (active) in assay [4]; -71.1% (active) in assay [5]; -80% (active) in [6]. For the same compound, the growth in assay [7] was -66.5% (active); in assay [8] it was -69.9% (active); in [9], -86.8% (active); in assay [10], -67.3% (active).

`COc1cc(/C=C2\C(=O)N(CCCCn3c4ccccc4c(=O)c4ccccc43)c3ccccc32)cc(OC)c1O`: the growth in assay [1] is 71.6%; in assay [2], 91.5%; in assay [3] it was 86%; in assay [4], 102%; in assay [5], 60%; in [6], 65.7%. Moreover, the growth is 27.4% in assay [7], 95.4% in assay [8], 88.3% in [9] and 107% in [10].

For the compound `Cc1ccc(C(=O)Nc2ccc(CN3CCN(C)CC3)c(C(F)(F)F)c2)cc1C#Cc1cnc(N)cc1C#N`, the growth in assay [1] was -40.7% (active); in assay [2], 9.78% (active); in assay [3] it was 12.4%; in assay [4], -69.7% (active); in assay [5], -80.7% (active); in assay [6] it was -39.8% (active). For the same compound, the growth in assay [7] was -72.7% (active); in assay [8], -84.7% (active); in [9], -73.8% (active); in [10], -64.9% (active).

Consider `CN1C(=O)N(C)C2(c3ccccc3)N(CC(=O)Nc3ccccc3O)C(=O)NC12c1ccccc1` (stereo not given), for which the growth in [1] is 101%; in assay [2] it was 90.7%; in assay [3] it was 100%; in assay [4], 102%; in assay [5] it was 106%; in [6] it was 107%. In addition, the growth in assay [7] is 86.2%; in assay [8], 109%; in [9], 103%; in assay [10], 110%.

Turning to `COc1ccc(-c2ccc(-c3ccc(C(=N)N)cn3)o2)cc1Cl`, the growth is 69.3% in [1]; 81.4% in [2]; 77.2% in assay [3]; 67.5% in assay [4]; 0.593% (active) in assay [5]; 36.4% in [6]. For the same compound, the growth in [7] was 59.5%; in assay [8], 21.2%; in assay [9], -6.3% (active); in assay [10], -72.6% (active).

In the case of `N#C/C(=C\c1ccc(Br)cc1)n1nnc2c(F)cccc21`, the growth in [1] is 10.3%; in assay [2], 25.5%; in assay [3], 0.929% (active); in [4], 53.8%; in assay [5], -33.7% (active); in assay [6], 19.2%. Besides, the growth was -52.1% (active) in assay [7], 14.8% in assay [8], -13.5% (active) in [9] and -15.9% (active) in assay [10].

For the compound `Cc1ccc(NC(=O)c2sc3nc(C)c(C(=O)c4ccccc4)cc3c2N)cc1`, the growth in assay [1] is 96.2%; in [2], 99.9%; in [3] it was 92.2%; in assay [4], 90.7%; in [5] it was 65.7%; in [6], 80%. Further, the growth in assay [7] is 88.2%; in assay [8], 44.1%; in assay [9], 91.9%; in [10], 98.5%.

On to `CC12OC(CC(O)C1O)n1c3ccccc3c3c4c(c5c6ccccc6n2c5c31)C(=O)N(CCN1CCOCC1)C4=O` (stereo not given), for which the growth in [1] was -6.63% (active); in [2], -35.6% (active); in assay [3], 14.5%; in [4], -11.7% (active); in assay [5] it was -12.5% (active); in assay [6], 19.6%. Moreover, the growth in [7] is -16.3% (active); in assay [8], -31.8% (active); in assay [9], 1.94% (active); in [10], -2.3% (active).

On to `COc1c(O)c(O)cc2c3c(oc12)CC(c1ccc2c(c1)OCO2)CC3=O` (stereo not given), for which the growth is 69.4% in assay [1]; 80% in [2]; 73.2% in assay [3]; 71.4% in assay [4]; 25% in assay [5]; 71.7% in [6]. Moreover, the growth in [7] is 54.2%; in assay [8], 60.7%; in [9], 52.1%; in [10] it was 119%.

Regarding `Cc1nc2cccc(NCCCCC(=O)NO)c2c(=O)n1-c1ccccc1`, the growth in assay [1] was 69.3%; in assay [2], 83.9%; in [3], 66.1%; in assay [4] it was 50.3%; in assay [5] it was 76.5%; in assay [6], 43.3%. Also, the growth was 43.5% in assay [7], 78.8% in assay [8], 69.7% in assay [9] and 62.4% in [10].
